Source: PubChem BioAssay AID1239 (SRMLSC, 2008)
The campaign covered roughly 190,000 compounds. About 3,100 (1.6%) were called active. Rule as the data show it: active = fold change above about 3.3; inconclusive = no clear call, values can overlap the other calls; inactive = below that. The sample as a whole holds a higher share of actives than the screen did.

Assay: activators of NF-kB expression in neurons, primary screen, cell-based, HTS (AID 1239)
Settings: human neuronal cells, NF-kB reporter expression; at 12.5 µM; active compounds read high
In the case of Cc1ccc2c(=O)oc(N(C)C)nc2c1, the fold change is reported as 0.93 (inactive).
With Cc1ccc(-c2csc(NNC(=O)c3ccccc3)n2)cc1 the fold change was 0.64 (inactive).
With COc1ccc(-n2ncc3c(N4CCCc5ccccc54)ncnc32)cc1 the fold change was 1 (inactive).
With O=C(Nc1ccccc1)c1ccccc1NC(=O)C(F)(F)F the fold change was 0.9 (inactive).
In the case of O=C(NC1CCCC1)C(c1ccc(N2CCOCC2)cc1)N(C(=O)c1ccco1)c1ccccc1F (stereo not drawn), the fold change is reported as 1.05 (inactive).
With COc1ccc(-c2noc(-c3cccc(OC)c3OC)n2)cc1OC the fold change was 3.86 (active).
In the case of COc1cc(SC)ccc1C(=O)Nc1nc(C)cs1, the fold change is reported as 0.52 (inactive).
For CNc1nc(Nc2ccc(C)c(Cl)c2)nc(N)c1[N+](=O)[O-], the fold change was 5.21 (active).
With CCCCSc1nnc(-c2ccc(C)cc2)o1 the fold change was 3.57 (active).
For Cc1ccc(C(=O)OCc2nc(N)nc(Nc3ccccc3C)n2)cc1, the fold change was 0.92 (inactive).
In the case of COc1ccc(NS(=O)(=O)c2cc(NC(=O)C3CCCCC3)ccc2N2CCOCC2)cc1, the fold change is reported as 0.72 (inactive).
For O=C(COc1cccc2ccccc12)Nc1cc(S(=O)(=O)N2CCOCC2)ccc1N1CCOCC1, the fold change was 0.47 (inactive).
For Clc1ccc(-c2nnc(SCc3nc4ccccc4s3)o2)cc1, the fold change was 1.18 (inactive).
With Cc1ccc(S(=O)(=O)N(CC(=O)NN=C2CCN(C)CC2)c2ccc(F)cc2)cc1 the fold change was 0.83 (inactive).
In the case of Cc1nc2cc(NC(=O)NCc3ccccc3)ccc2o1, the fold change is reported as 1.54 (inactive).
For O=C(C1CCN(C2CCN(Cc3cccc4c3OCO4)CC2)CC1)N1CCOCC1, the fold change was 1.05 (inactive).
With C=CCn1c(CCNC(=O)c2ccccc2F)nnc1SCC(=O)Nc1ccc(OC)cc1 the fold change was 1.12 (inactive).
For Cc1c(CN2CCCC(C(=O)c3cccc(Cl)c3)C2)c(=O)n(-c2ccccc2)n1C (stereo not drawn), the fold change was 1.12 (inactive).
In the case of O=C(Nc1cccc(-c2nnc(-c3ccccc3)o2)c1)C1CCCO1 (stereo not drawn), the fold change is reported as 0.88 (inactive).
In the case of O=C(Nc1ccc(Br)c2cccnc12)c1ccc(Cn2cc([N+](=O)[O-])cn2)o1, the fold change is reported as 1.07 (inactive).
In the case of Cc1cccc(NC(=O)Nc2ccc3c(c2)OCO3)n1, the fold change is reported as 4.19 (active).
For COc1ccc(/C=N/NC(=O)c2cccc(C(F)(F)F)c2)cc1, the fold change was 0.86 (inactive).
For CCOn1c(=O)c(=O)n(O)c2ccccc21, the fold change was 1.15 (inactive).
For COc1ccc(N2C(=O)C(Cc3ccccc3)NC2=S)cc1 (stereo not drawn), the fold change was 1.19 (inactive).
For CN(C)CCCN1C(=O)CSC1c1ccc([N+](=O)[O-])cc1 (stereo not drawn), the fold change was 1.03 (inactive).
With COc1ccc(-c2csc(Cc3nc(O)cs3)n2)cc1 the fold change was 3.76 (active).
With Cc1ccc(Nc2nc(-c3ccc(O)cc3O)cs2)nc1 the fold change was 5.35 (active).
With Cc1nc2ccc(NC(=O)C(F)(F)F)cc2o1 the fold change was 0.91 (inactive).
In the case of Cc1ccc(N2CCN(C3=NC(=O)/C(=C\c4cccs4)S3)CC2)cc1, the fold change is reported as 1.27 (inactive).
In the case of CCn1nnnc1SCC(=O)c1ccc(C)cc1C, the fold change is reported as 3.65 (active).
With O=C(CSc1ccsc1[N+](=O)[O-])N1CCCCC1 the fold change was 1.39 (inactive).
For O=C(O)CCCCc1nc2ccccc2s1, the fold change was 1.24 (inactive).
For COc1ccc(OC)c(C(=O)c2ccc(C(=O)N3CCN(Cc4csc(C)n4)CC3)cc2)c1, the fold change was 1.07 (inactive).
For CC(=O)Nc1ccc(/C=N/NC(=O)c2cccs2)cc1, the fold change was 3.48 (active).
With c1ccc(-n2ncc3c(N4CCCC4)ncnc32)cc1 the fold change was 5.1 (active).
In the case of CCN(CC)CCNc1nc(-c2ccc(OC(F)F)cc2)c(C)s1, the fold change is reported as 0.94 (inactive).
With O=C(Nc1ccc(Br)cn1)c1ccc([N+](=O)[O-])cc1Cl the fold change was 3.54 (active).
With COc1ccc(/C=N/NC(=O)Nc2ccc3nsnc3c2)c(OC)c1 the fold change was 1.11 (inactive).
In the case of C=CCSc1nc2ccccc2[nH]1, the fold change is reported as 1.17 (inactive).
For CC(C)(C)[Si](OCC[C@@H]1C[C@@]1(C)[C@@H](NP(=O)(c1ccccc1)c1ccccc1)c1ccccc1)(c1ccccc1)c1ccccc1, the fold change was 3.34 (active).
In the case of O=C(O)Cc1sc(-c2ccc(C(=O)O)cc2)nc1-c1ccccc1, the fold change is reported as 1.21 (inactive).
For CCSc1nnc(NC(=O)c2ccc(C)cc2)s1, the fold change was 5.31 (active).
In the case of O=C(Nc1nnc(CCc2ccccc2)s1)C1CCCO1 (stereo not drawn), the fold change is reported as 1.38 (inactive).
With N/C(=N\OC(=O)c1ccc([N+](=O)[O-])cc1)c1ccccn1 the fold change was 5.12 (active).
For COc1cccc(C(=O)Nc2ccc(N3CCCC3)cc2)c1, the fold change was 3.3 (active).
With Cc1ccc(C(=O)Nc2cccc3ncccc23)cc1[N+](=O)[O-] the fold change was 1.38 (inactive).
With CCOC(=O)N1CCN(C(=O)CSc2nc(C)nc3c2c(=O)n(C)c(=O)n3C)CC1 the fold change was 0.96 (inactive).
For COc1ccc(-c2cc(C)nc3nc(N)nn23)cc1, the fold change was 1.23 (inactive).
For N/C(=N\OC(=O)Cc1ccccc1[N+](=O)[O-])c1ccc(Br)cc1, the fold change was 1.12 (inactive).
With CC(C)N1CCC(=NNc2ccc([N+](=O)[O-])cc2S(=O)(=O)N2CCOCC2)CC1 the fold change was 1.19 (inactive).
In the case of O=C(Nc1ccc2oc(-c3ccccc3F)nc2c1)c1ccco1, the fold change is reported as 5.05 (active).
In the case of O=[N+]([O-])c1cc(Br)c(O)c(/C=N/Nc2nc3ccccc3s2)c1, the fold change is reported as 0.65 (inactive).
With COc1ccc(C(=O)/C=C/Nc2ccccn2)cc1 the fold change was 2.22 (inactive).
In the case of CN1c2ccccc2-c2nc3ccccc3n2C1c1ccco1 (stereo not drawn), the fold change is reported as 1.03 (inactive).
For CSc1ccccc1C(=O)NCc1ccccc1, the fold change was 1.09 (inactive).
In the case of Cc1cccc(NC(=O)/C=C/c2ccc3c(c2)OCO3)n1, the fold change is reported as 8.04 (active).
In the case of Cc1nc(N2CCC(C)CC2)c2c(C)c(C(=O)Nc3cc(F)ccc3C)sc2n1, the fold change is reported as 0.88 (inactive).
In the case of N/C(=N\OC(=O)CCc1ccccc1)c1cccnc1, the fold change is reported as 1.31 (inactive).
With O=C(CN1C(=O)/C(=C/c2ccccc2F)Sc2ccccc21)NCc1cccnc1 the fold change was 0.69 (inactive).
For Clc1ccc2nc(CSc3ccccc3)cn2c1, the fold change was 3.83 (active).
With CC1(C)CN(c2ccc(-c3ccnc4ncnn34)cc2)C1=O the fold change was 1.23 (inactive).
With CSCCC(Nc1nc2ccccc2s1)C(=O)O (stereo not drawn) the fold change was 1.16 (inactive).
In the case of CNC(=S)N1N=C(c2ccccc2)CC1c1ccc(Br)cc1 (stereo not drawn), the fold change is reported as 1.3 (inactive).
In the case of Cc1ccccc1C(=O)Nc1ccc(N2CCCCCC2)cc1, the fold change is reported as 3.92 (active).
For O=C(Nc1ccc(-c2nnc(-c3ccccc3)o2)cc1)C1CCCO1 (stereo not drawn), the fold change was 4.06 (active).
For CNC(=O)CSc1nnnn1-c1ccc(C)cc1C, the fold change was 1.23 (inactive).
For Cc1cc(C)c2nc(NC(=O)C3CCCO3)sc2c1 (stereo not drawn), the fold change was 6.22 (active).
For O=C(Nc1ccn(Cc2ccccc2)n1)c1cccc(F)c1, the fold change was 6.25 (active).
In the case of N/C(=N\OC(=O)Cc1ccc([N+](=O)[O-])cc1)c1ccccn1, the fold change is reported as 1.74 (inactive).
For COC(=O)C1=CN(Cc2ccc(OC)c(OC)c2)C=C(C(=O)OC)C1c1cccs1, the fold change was 0.73 (inactive).
With CCOc1ccc2nc(NCCNS(=O)(=O)c3ccccc3)c(C#N)cc2c1 the fold change was 1.4 (inactive).
For CCSc1ccccc1C(=O)Nc1ccc2c(c1)OCO2, the fold change was 1.88 (inactive).
For CCOC(=O)c1c(NC(=O)C2CC=CCC2C(=O)O)sc(C)c1CC (stereo not drawn), the fold change was 0.88 (inactive).
In the case of c1ccc(Nc2nc(N3CCOCC3)c3ccccc3n2)cc1, the fold change is reported as 0.6 (inactive).
For CCOC(=O)N1CCN(Cc2nc3c(c(=O)n(C)c(=O)n3C)n2Cc2ccccc2)CC1, the fold change was 1.26 (inactive).
For O=C(Nc1ccc2c(c1)OCCO2)C1CCCN(c2ncccn2)C1 (stereo not drawn), the fold change was 4.28 (active).
For C/C(=N/OC(=O)c1cccc(C(F)(F)F)c1)c1cnccn1, the fold change was 1.18 (inactive).
For Cc1ccc(-c2csc(NC(=O)c3cccs3)n2)cc1, the fold change was 1.97 (inactive).
In the case of Cc1ccc(NC(=O)NC2CCCCC2)cc1S(=O)(=O)N1CCOCC1, the fold change is reported as 1.06 (inactive).
In the case of O=C(CN1CCCCC1)Nc1ccccc1Cl, the fold change is reported as 1.2 (inactive).
With CCc1ccc2c(c1)C1(NN=C(c3ccccc3)S1)C(=O)N2 (stereo not drawn) the fold change was 4.48 (active).
For N#C/C(=C\c1ccc(-c2cccc([N+](=O)[O-])c2)o1)C(=O)NCCN1CCOCC1, the fold change was 1.14 (inactive).
For O=C(O)C1C2CC2CN1C(=O)c1ccc(Cl)cc1Cl (stereo not drawn), the fold change was 0.99 (inactive).
With CCOC(=O)CSc1nnc(-c2ccncc2)o1 the fold change was 1.05 (inactive).
In the case of Cc1cccc(-n2c(C)cc(/C=N/NC(N)=S)c2C)c1, the fold change is reported as 1.29 (inactive).
With N#CCC(=O)N/N=C/c1ccc(SCC(=O)Nc2ccccc2)o1 the fold change was 1.28 (inactive).
In the case of C=C1c2cc(CC)ccc2NC(=O)N1c1ccc(C)cc1, the fold change is reported as 1.19 (inactive).
In the case of Nc1ncc(-c2cc3ccccc3oc2=O)s1, the fold change is reported as 3.48 (active).
In the case of Cc1c(C(=O)Nc2ccccc2)sc2nc3n(c(=O)c12)CCCCC3, the fold change is reported as 1.58 (inactive).
For Cc1ccc(Cn2ccc(NC(=O)c3cc(C(C)C)on3)n2)cc1, the fold change was 1.16 (inactive).
With Cc1ccnc(NC(=O)CCC(=O)N(CC(=O)NCc2ccccc2)Cc2ccco2)c1 the fold change was 0.85 (inactive).
With CCc1c(C)sc(NC(=O)/C=C/c2ccc3c(c2)OCO3)c1C(=O)OC the fold change was 1.05 (inactive).
With C=CCN(C(=O)c1cc(C)cc(C)c1)C1(C(=O)Nc2ccccc2)CCN(C(C)C)CC1 the fold change was 0.87 (inactive).
With CCCCCC(=O)Nc1ccc(-c2cn3cccnc3n2)cc1 the fold change was 0.94 (inactive).
With CCOc1cnc(C(=O)NNC(=O)c2ccccc2Br)o1 the fold change was 1.13 (inactive).
With C/C(=N\NC(=S)NCc1ccccc1)C1CCCCC1 the fold change was 1.07 (inactive).
For C=CCn1nc(-c2ccccc2)c2c(C)onc2c1=O, the fold change was 1.1 (inactive).
In the case of CCCN(CCC)c1ccc(C(O)c2nnc(-c3ccccc3)o2)cc1 (stereo not drawn), the fold change is reported as 1.05 (inactive).
For Cc1ccc(NC(=S)NCc2ccccc2Cl)c(C)c1, the fold change was 0.92 (inactive).
In the case of CC(=O)c1ccc(N=C2SCCCN2C(=O)C2CCCCC2)cc1, the fold change is reported as 1.75 (inactive).
In the case of Cc1ccc(-c2nnc(-c3ccc(NC(=O)c4cccs4)cc3)o2)cc1, the fold change is reported as 1.45 (inactive).
With COc1ccc(-c2noc(CSc3ccc(C)cc3)n2)cc1 the fold change was 1.04 (inactive).
For Cc1cccc(C(=O)N2CCCN(C(=O)c3cccc(C)c3)CC2)c1, the fold change was 1.1 (inactive).
